Results on eight molecules are retold here after PubChem BioAssay (Tox21).

Inconclusive results are not listed. Activity calls are given as the source filed them. Unless noted, calls follow the shape of the dose curve; as a rule, active = well fitted curve in the direction sought with a large enough effect in the repeat runs; inconclusive = weak or mixed curves; inactive = no such curve, though single readings can be large; an effect the other way counts as inactive or inconclusive.

The nature of assay [1]: A CellTox Green Cytotoxicity Assay to monitor cytotoxicity in HEK293 cells - 32 hour (AID 1224881). Also: nearly all actives have a fitted effect of over 40% in size. Summed up:
(§1)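 Cells (HEK293, 600/well) and dye reagent are dispensed together. After 5 h at 37 C, 23 nL compound is pinned in. Plates stay at 37 C for 40 h with fluorescence read at 0h, 8h, 16h, 24h, 32h and 40h.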

Assay [2] can be described thus: A CellTox Green Cytotoxicity Assay to monitor cytotoxicity in HepG2 cells - 0 hour (AID 1224882). Also: nearly all actives have a fitted effect of over 35% in size. Put shortly:
(§2)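 Cells and non-lytic dye reagent are dispensed together (600 HepG2 cells/well) and incubated 5 h before DMSO compound transfer. Kinetic fluorescence is then recorded in the same wells during 40 h at 37 C.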

Assay [3] is described as follows: A CellTox Green Cytotoxicity Assay to monitor cytotoxicity in HepG2 cells - 32 hour (AID 1224883). Also: nearly all actives have a fitted effect of over 50% in size. Summed up: as §2
The nature of assay [4]: qHTS RealTime-Glo MT Cell Viability Assay in HepG2 cells - 16 hour (AID 1224885). Also: nearly all actives have a fitted effect of over 50% in size. Summed up: (§3)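 HepG2 suspension premixed with RealTime-Glo reagents is plated at 600 cells per well and left 5 h at 37 C/5% CO2. Compounds in DMSO then go in, and bioluminescence reflecting viable cell number is recorded over 40 h.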
(In general: In qHTS, concentration-response curves come from the screen itself.)

Assay [5] is described as follows: qHTS RealTime-Glo MT Cell Viability Assay in HEK293 cells - 24 hour (AID 1224886). Also: top concentration of the series differs between compounds; nearly all actives have a fitted effect of over 50% in size. Summed up:
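Reads taken at 0, 8, 16, 24, 32 and 40 h from the same wells. HEK293 cells (600/well) carried RealTime-Glo reagents from seeding, with compound added after a 5 h settle at 37 C.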

A short description of assay [6]: qHTS RealTime-Glo MT Cell Viability Assay in HEK293 cells - 8 hour (AID 1224887). Also: top concentration of the series differs between compounds; nearly all actives have a fitted effect of over 50% in size. Put shortly:
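Real-time viability in HEK293: signal arises when living cells convert a prosubstrate for NanoLuc in the medium, so luminescence tracks viable cell number. Compound (23 nL, DMSO) added 5 h post-seeding; kinetic reads at 0–40 h, 37 C.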

The nature of assay [7]: A CellTox Green Cytotoxicity Assay to monitor cytotoxicity in HEK293 cells - 16 hour (AID 1224888). Also: nearly all actives have a fitted effect of over 35% in size. Summed up: as §1
The nature of assay [8]: qHTS RealTime-Glo MT Cell Viability Assay in HepG2 cells - 0 hour (AID 1224889). Also: nearly all actives have a fitted effect of over 50% in size. Summed up: as §3
Assay [9] can be described thus: A CellTox Green Cytotoxicity Assay to monitor cytotoxicity in HepG2 cells - 8 hour (AID 1224890). Also: nearly all actives have a fitted effect of over 45% in size. Put shortly: as §2
Assay [10] can be described thus: qHTS assay to identify small molecule antagonists of the estrogen receptor alpha (ER-alpha) signaling pathway using the BG1 cell line in the presence of 0.1 nM 17-beta-estradiol - cell viability counter screen (AID 1259241). Also: nearly all actives have a fitted effect of over 40% in size. Summed up:
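Cells were plated and left 24 hr, compounds in DMSO were pinned in, 17beta-estradiol was added to 0.1 nM final, and after 22 hr CellTiter-Fluor reagent was added for 30 min before fluorescence was read.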

Assay [11] is described as follows: qHTS assay to identify small molecule antagonists of the androgen receptor (AR) signaling pathway using the MDA cell line in the presence of 0.5 nM R1881 - cell viability counter screen (AID 1259242). Also: nearly all actives have a fitted effect of over 45% in size. Summed up:
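Steps: plate MDA-kb2 cells, rest 5 hr at 37C without CO2; pin in compounds in DMSO; add R1881 to 0.5 nM final; incubate 16 hr; add CellTiter-Fluor, 30 min; read fluorescence.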

Assay [12] has as its target Androgen receptor (Homo sapiens) (UniProt P10275). Nature of the assay: qHTS assay to identify small molecule antagonists of the androgen receptor (AR) signaling pathway using the MDA cell line in the presence of 0.5 nM R1881 (AID 1259243). Also: nearly all actives have a fitted effect of over 50% in size. Put shortly:
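Stably transfected MDA-kb2 cells express luciferase from an MMTV promoter bearing both AR and GR response elements. Compounds plus 0.5 nM R1881 (final) were incubated 16 hr at 37C without CO2, then luminescence measured.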

Assay [13] in a line: qHTS assay to identify small molecule HDAC inhibitors (AID 1259364). Also: potency is read from the fitted curve at half-maximal effect.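 Also: wild-type HCT-116 cells with endogenous class I/II HDAC activity; nearly all actives have a fitted effect of over 45% in size.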 Summed up:
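Cells (HCT-116, wild type) are seeded at 1,500 per well, incubated overnight, treated with compound in DMSO for 2 hr, then developed with HDAC-Glo I/II reagent for 30 min at room temperature.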

Assay [14] is described as follows: qHTS assay to identify small molecule HDAC inhibitors - cell viability counter screen (AID 1259365). Put shortly:
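Counter screen in wild-type HCT-116 cells: compounds dissolved in DMSO are pin-transferred onto overnight-plated cells and left 2hr at 37C. ATP-based CellTiter-Glo luminescence then measures viable cells.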

The nature of assay [15]: qHTS assay to identify small molecule agonists of the sonic hedgehog signaling (Shh) pathway - cell viability counter screen (AID 1259366). Also: nearly all actives have a fitted effect of over 50% in size. Put shortly:
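Cells are plated at 2,000 per well and left 4hr at 37C, 5% CO2 before compound addition. After 23hr of treatment, CellTiter-Fluor reagent is added for 1hr at 37C and fluorescence is measured.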

Assay [16] is described as follows: qHTS assay to identify small molecule antagonists of the sonic hedgehog signaling (Shh) pathway - cell viability counter screen (AID 1259367). Also: nearly all actives have a fitted effect of over 55% in size. Put shortly: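 CellTiter-Fluor signal in conditioned medium-stimulated 3T3 Gli1-Luc cells, 23 hr compound exposure, 37C.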
Assay [17] can be described thus: qHTS assay to identify small molecule agonists of the sonic hedgehog signaling (Shh) pathway (AID 1259368; calls by dose curve;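 also: NIH/3T3-derived 3T3Gli1-Luc cells carrying a stable Gli1-driven firefly luciferase reporter; series mostly up to about 92 µM; nearly all actives have a fitted effect of over 15% in size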). Summed up:
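Cells of a mouse NIH/3T3 clone stably expressing luciferase under the Gli1 transcriptional response element are exposed to test chemicals for 24 hr at 37 C. Pathway activation is detected as a rise in luminescence.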

The target in assay [18] is Estrogen receptor (Homo sapiens) (UniProt P03372). The experiment in a line: qHTS assay to identify small molecule antagonists of the estrogen receptor alpha (ER-alpha) signaling pathway using the BG1 cell line in the presence of 0.1 nM 17-beta-estradiol (AID 1259244). Also: nearly all actives have a fitted effect of over 50% in size. Summed up:
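Antagonist mode: compounds in DMSO are pinned onto VM7Luc4E2 reporter cells, 0.1 nM final 17beta-estradiol is added, and after 22 h at 37C luciferase luminescence is measured with ONE-Glo.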

Assay [19] is described as follows: qHTS assay to identify small molecule phospholipidosis (PLD) inducers (AID 1259344; active = well fitted curve in the direction sought with a large enough effect; an effect the other way counts as inactive or inconclusive). Put shortly:
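Accumulated phospholipid, stained red by LipidTOX during 24 h compound treatment of HepG2 cells at 37 C, is quantified from images as pit number and intensity, normalised per cell using Hoechst-stained nuclei.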

A short description of assay [20]: A CellTox Green Cytotoxicity Assay to monitor cytotoxicity in HEK293 cells - 8 hour (AID 1224884). Also: nearly all actives have a fitted effect of over 35% in size. Put shortly:
as §1

Sequence of Androgen receptor (Homo sapiens) (P10275 whole entry, looked up): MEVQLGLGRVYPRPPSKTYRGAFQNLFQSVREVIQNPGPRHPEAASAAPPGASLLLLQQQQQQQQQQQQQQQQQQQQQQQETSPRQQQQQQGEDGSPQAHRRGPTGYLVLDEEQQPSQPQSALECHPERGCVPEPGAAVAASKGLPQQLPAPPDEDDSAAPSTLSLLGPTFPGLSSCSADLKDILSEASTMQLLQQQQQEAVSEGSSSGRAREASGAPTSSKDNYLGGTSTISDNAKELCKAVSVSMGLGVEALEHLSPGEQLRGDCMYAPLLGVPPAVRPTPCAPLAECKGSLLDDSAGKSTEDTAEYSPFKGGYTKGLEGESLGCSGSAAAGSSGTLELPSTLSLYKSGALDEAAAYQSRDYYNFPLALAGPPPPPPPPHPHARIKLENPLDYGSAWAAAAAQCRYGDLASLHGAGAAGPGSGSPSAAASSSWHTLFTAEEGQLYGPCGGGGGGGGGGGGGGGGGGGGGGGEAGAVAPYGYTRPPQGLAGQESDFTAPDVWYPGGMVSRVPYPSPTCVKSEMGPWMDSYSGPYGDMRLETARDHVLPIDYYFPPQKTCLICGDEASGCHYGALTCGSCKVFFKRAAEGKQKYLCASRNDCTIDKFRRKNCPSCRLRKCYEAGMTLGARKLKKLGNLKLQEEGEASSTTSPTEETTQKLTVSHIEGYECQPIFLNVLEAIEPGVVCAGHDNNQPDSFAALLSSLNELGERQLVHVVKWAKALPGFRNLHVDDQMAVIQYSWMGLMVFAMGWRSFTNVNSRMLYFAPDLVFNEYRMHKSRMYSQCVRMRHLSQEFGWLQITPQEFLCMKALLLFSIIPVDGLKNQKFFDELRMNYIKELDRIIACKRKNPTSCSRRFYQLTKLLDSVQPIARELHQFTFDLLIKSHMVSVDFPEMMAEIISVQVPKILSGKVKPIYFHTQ
Sequence of Estrogen receptor (Homo sapiens) (P03372 whole entry, looked up): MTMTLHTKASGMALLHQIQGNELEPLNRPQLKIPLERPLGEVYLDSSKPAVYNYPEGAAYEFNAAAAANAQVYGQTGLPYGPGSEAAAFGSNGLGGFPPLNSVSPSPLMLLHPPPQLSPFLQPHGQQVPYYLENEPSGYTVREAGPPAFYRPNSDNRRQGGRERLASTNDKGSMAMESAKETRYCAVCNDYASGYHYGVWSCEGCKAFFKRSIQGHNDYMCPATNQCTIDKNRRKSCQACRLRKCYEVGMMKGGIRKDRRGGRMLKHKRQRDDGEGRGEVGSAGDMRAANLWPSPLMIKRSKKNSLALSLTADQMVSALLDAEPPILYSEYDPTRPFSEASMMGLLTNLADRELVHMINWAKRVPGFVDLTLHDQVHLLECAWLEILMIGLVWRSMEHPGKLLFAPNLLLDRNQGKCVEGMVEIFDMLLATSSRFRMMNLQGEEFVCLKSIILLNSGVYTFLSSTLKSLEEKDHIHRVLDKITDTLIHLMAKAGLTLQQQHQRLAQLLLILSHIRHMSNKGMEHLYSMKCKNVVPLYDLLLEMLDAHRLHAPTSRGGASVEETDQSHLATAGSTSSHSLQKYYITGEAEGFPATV

`CNC(=O)N(C)c1nc2ccccc2s1`: the Potency result in assay [1], in assay [3], in assay [4], in assay [5], in [6] and in assay [7] was “inactive” in each case. The Potency result in [8], in assay [9], in assay [12], in [15] and in assay [16] was “inactive” each time. The molecule was classed as inactive in assay [2], in [10], in assay [11], in assay [14] and in assay [17]. In addition, the Potency in assay [13] is 545 nM (active).

As to `CCOP(=S)(OCC)Oc1nc(Cl)n(C(C)C)n1`, the Potency result in [1], in [3], in [4], in assay [5], in [6] and in assay [7] was “inactive” throughout. The Potency entry in assay [8], in assay [9], in assay [18], in [13], in assay [15] and in assay [16] was “inactive” each time. The molecule was classed as inactive in assay [2], in assay [10], in [11], in [14] and in assay [17].

Consider `COc1cc2c(cc1OC)[C@@]13CCN4CC5=CCO[C@H]6CC(=O)N2[C@H]1[C@H]6[C@H]5C[C@H]43`, for which the Potency result in [1], in assay [3], in [4], in assay [5], in assay [6] and in assay [7] was “inactive” each time. The Potency entry in [8], in [9], in assay [18] and in [13] was “inactive” each time. Further, the call in [2], in assay [10], in [11], in assay [19], in assay [14] and in assay [17] was inactive.

As for `Oc1c(Cl)cccc1Cl`, the Potency result in [1], in [3], in assay [20], in assay [5], in [6] and in assay [8] was “inactive” in each case. Also, the Potency result in assay [9], in assay [18], in assay [13], in assay [15] and in [16] was “inactive” in each case. Further, the outcome in assay [2], in assay [10], in [11], in assay [14] and in [17] was inactive.

On to `O=NN1CCCCC1`, for which the Potency result in assay [1], in [3], in assay [4], in assay [5], in assay [6] and in assay [7] was “inactive” throughout. The Potency result in assay [8], in assay [9], in [12], in [13], in assay [15] and in [16] was “inactive” in each case. Further, the result in assay [2], in [10], in [11], in assay [14] and in [17] was inactive.

As for `O=S(=O)(O)C(F)(F)C(F)(F)C(F)(F)C(F)(F)C(F)(F)C(F)(F)F`, the Potency result in assay [1], in assay [3], in [20], in assay [6], in assay [8] and in assay [9] was “inactive” each time. Further, the Potency result in assay [18], in assay [13], in assay [15] and in assay [16] was “inactive” each time. For the same molecule, the result in [2], in [10], in assay [11], in assay [14] and in assay [17] was inactive.

As for `ClCC(Cl)(Cl)Cl`, the Potency result in assay [1], in [3], in assay [4], in assay [5], in assay [6] and in [7] was “inactive” in each case. The Potency result in [8], in [9], in assay [18], in [13] and in assay [15] was “inactive” in each case. Besides, the call in [2], in assay [10], in assay [11], in [14] and in assay [17] was inactive.

As to `Clc1ccccc1N1CCNCC1`, the Potency entry in assay [1], in [3], in assay [4], in [5], in [6] and in assay [7] was “inactive” in each case. In addition, the Potency result in assay [8], in assay [9], in assay [12], in assay [18], in assay [13] and in assay [15] was “inactive” throughout. The Potency result in assay [16] was “inactive”. Also, the molecule was called inactive in [2], in [10], in assay [11], in [14] and in assay [17].
